Source: PubChem
HP1b chromo inh – HTS for Inhibitors of HP1-beta Chromodomain Interactions with Methylated Histone Tails; AlphaScreen HP1-beta / biotin-H3K9me3 peptide binding; Potency, µM (titrated, usually from 114 µM), without a hit: at the highest dose activity change, negative = inhibition, hits mostly inhibitors; actives 0.56% (n = 390,000); also: potency is read from the fitted curve at half-maximal effect; nearly all actives have a fitted effect of over 70% in size
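HP1-beta protein (50 nM final) preincubated 30 min at room temperature with biotinylated H3(1-18)K9me3 peptide (50 nM) in PBS pH 7.4, 0.01% Tween-20, then compound added for 30 min. AlphaScreen streptavidin donor/nickel chelate acceptor beads (10 ug/mL final), 30 min dark, luminescence read.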
JMJD2A Tudor inh – qHTS Assay for Inhibitors of JMJD2A-Tudor Domain | AID 504339, 2011 | Potency, µM (doses to about 114 µM), for inactives: top-dose activity change, negative = inhibition, actives largely listed as inhibitors | actives 4.4% (n = 390,000) | AlphaScreen JMJD2A-Tudor / H3K4me3 peptide binding | Lysine-specific demethylase 4A (Homo sapiens), O75164; also: potency is read from the fitted curve at half-maximal effect; % is scaled to controls: 0 for no effect and ±100 for the full control effect; nearly all actives have a fitted effect of over 50% in size
BAZ2B inh – qHTS Assay for Inhibitors of BAZ2B; Bromodomain adjacent to zinc finger domain protein 2B (Homo sapiens), Q9UIF8; AlphaScreen BAZ2B-H3K14Ac peptide displacement; Potency, µM (titrated, usually from 114 µM), for inactives: at the top dose activity change, negative = inhibition, most hits filed as inhibitors; actives 4.4% (n = 360,000); AID 504333, 2011; also: potency is read from the fitted curve at half-maximal effect; % is scaled to controls: 0 for no effect and ±100 for the full control effect; nearly all actives have a fitted effect of over 60% in size
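AlphaScreen displacement of biotin-H3(5-23)K14Ac peptide (50 nM final) from BAZ2B (50 nM final) in PBS pH 7.4, 0.01% Tween-20; complex preformed 30 min RT, then compounds (top 110 uM) 30 min RT, beads 20 min dark.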
Six1-Eya2 inh – qHTS Assay for Inhibitors of the Six1/Eya2 Interaction; activity change, % (test concentration not listed); AID 651725, 2012; AlphaScreen GST-Six1/His-Eya2 binding, biochemical; stronger effect = lower value; actives 0.56% (n = 360,000); Homeobox protein SIX1 (Homo sapiens) + Protein phosphatase EYA2 (Homo sapiens), …; in the data active = activity change below about -65%; inconclusive = mostly about -30% to -63%; also: % is scaled to controls: 0 for no effect and ±100 for the full control effect
Target sequence (O00167 whole entry, looked up): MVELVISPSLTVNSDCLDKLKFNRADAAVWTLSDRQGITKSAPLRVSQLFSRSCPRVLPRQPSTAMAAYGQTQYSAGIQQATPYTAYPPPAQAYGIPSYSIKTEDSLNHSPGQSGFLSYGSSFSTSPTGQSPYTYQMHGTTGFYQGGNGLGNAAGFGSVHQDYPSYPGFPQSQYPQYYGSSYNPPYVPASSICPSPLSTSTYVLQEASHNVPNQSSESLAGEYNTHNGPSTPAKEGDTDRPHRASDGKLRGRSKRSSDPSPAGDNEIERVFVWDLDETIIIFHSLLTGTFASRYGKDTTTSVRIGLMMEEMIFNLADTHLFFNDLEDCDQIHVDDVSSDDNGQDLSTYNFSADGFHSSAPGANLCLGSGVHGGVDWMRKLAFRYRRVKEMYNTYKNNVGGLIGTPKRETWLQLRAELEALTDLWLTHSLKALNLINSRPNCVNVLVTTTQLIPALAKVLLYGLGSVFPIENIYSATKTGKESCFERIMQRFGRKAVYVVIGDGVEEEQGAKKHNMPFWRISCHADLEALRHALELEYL
Target sequence (Q15475 whole entry, looked up): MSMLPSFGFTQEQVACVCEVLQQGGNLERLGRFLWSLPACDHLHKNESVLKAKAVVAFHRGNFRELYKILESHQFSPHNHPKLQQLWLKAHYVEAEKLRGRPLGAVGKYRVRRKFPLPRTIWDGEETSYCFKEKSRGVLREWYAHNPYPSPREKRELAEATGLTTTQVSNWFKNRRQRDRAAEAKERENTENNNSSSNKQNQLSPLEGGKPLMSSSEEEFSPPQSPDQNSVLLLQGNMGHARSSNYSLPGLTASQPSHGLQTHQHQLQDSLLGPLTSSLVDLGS
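AlphaScreen luminescence read after one hour at 37 °C in darkness. Pin-transferred compounds met GST-Six1 and His-Eya2 protein (5X stock 250 nM/500 nM) plus glutathione donor and Ni-chelate acceptor beads (5X, 50 ug/mL).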
G9a inh – qHTS Assay for Inhibitors of Histone Lysine Methyltransferase G9a | Histone-lysine N-methyltransferase EHMT2 (Homo sapiens), Q96KQ7 | G9a H3K9 monomethylation, AlphaScreen, 2 h | Potency, µM (titrated, usually from 102 µM), inactives show at the highest dose activity, negative = inhibition, hits mostly inhibitors | actives 8.8% (n = 350,000); also: potency is read from the fitted curve at half-maximal effect; % is scaled to controls: 0 for no effect and ±100 for the full control effect; nearly all actives have a fitted effect of over 75% in size
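G9a (20 nM) preincubated 15 min RT with compounds, then 500 nM biotinylated H3K9 peptide and 20 uM SAM added; 2 h RT reaction. Monomethyl-H3K9 product detected by AlphaScreen with anti-H3K9me1 antibody, streptavidin donor and anti-rabbit IgG acceptor beads.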
CtBP-E1A inh – qHTS Assay for Inhibitors of the CtBP/E1A Interaction; actives 0.49% (n = 340,000); activity change, % (test concentration not listed); CtBP / adenovirus E1A interaction (AlphaScreen); AlphaScreen GST-E1A/His-CtBP binding, 1536-well; stronger effect = lower value; in the data active = activity change below about -65%; inconclusive = mostly about -30% to -63%; also: % is scaled to controls: 0 for no effect and ±100 for the full control effect
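Protein mix (5X: 125 nM each GST-E1A, His-CtBP) was incubated with pinned compound 2 h at 37 deg C in dark, in 50 mM Tris pH 8.0 buffer with 300 mM NaCl. Glutathione donor and nickel acceptor beads followed; AlphaScreen signal read after 1 h.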
Active calls of the source: *; ? = inconclusive; · = not tested or not shown; [ ] = dose if it differs, or a comment. Hits are enriched below; roughly 10% of the tested compounds scored in any of these assays. Unless noted, calls follow the shape of the dose curve; as a rule, active = well fitted inhibition curve with a large enough effect; inconclusive = small, poorly fitted or top-dose-only effect; inactive = no such curve, though single readings can be large or run the other way.

SMILES	HP1b chromo inh	JMJD2A Tudor inh	BAZ2B inh	Six1-Eya2 inh	G9a inh	CtBP-E1A inh
COCc1nnc(NC(=O)C2CC(=O)N(c3ccc(C)c(Cl)c3)C2)s1 (centres undefined)	-8%	-13%	-5%	-4	16µM*	13
OC(c1ccc(F)cc1)c1nc(-c2csc3ccccc23)cs1 (centres undefined)	·	·	·	8	·	3
O=S(=O)(Nc1ccccc1Cl)c1ccc2[nH]c(=S)oc2c1	14%	-18%	?	-2	7.1µM*	-11
NC(=O)c1sc(=S)n2c1[nH]c(=O)c1sccc12	-9%	?	-23%	?	18µM*	-82*
Cc1ccc(S(=O)(=O)Nc2cccc3ccc[n+](C)c23)cc1	·	50µM*	·	·	·	·
Cc1ccc[n+](CC(=O)c2ccc(NC(=O)c3ccccc3)cc2)c1	38%	-8%	-4%	-1	-6%	-3
Cc1ccn2c(c1)nc(=O)c1cc(S(=O)(=O)N3CCCCC3)ccc12	15%[57 µM]	-2%	-9%	-27	11%	-21
COc1cccc(Cn2c(=O)c(CCc3ccccc3)nc3cnc(N4CCNCC4)nc32)c1	·	·	·	·	5%[0.501 µM]	·
Clc1cccc(Cl)c1NC1=NCCC1	23%	-12%	14%	-3	-15%	-18
N#Cc1cccc(C(=O)C(=O)N2CCN(C(=O)OCc3ccccc3)CC2)c1	·	·	·	1	·	11
Cc1cccc(NC(=O)CN2C(=O)N/C(=C\c3cccn3-c3cccc(C(=O)O)c3)C2=O)c1	-30%	-28%	56µM*	-19	35µM*	3
c1ccc2c(c1)CCN(C1=Nc3cccc4cccc1c34)C2	?	?	32µM*	-20	?	-27
Cc1ccccc1Nc1nc(-c2sc(NC(=O)c3cccc(Cl)c3)nc2C)cs1	·	·	89µM*	·	22µM*	·
N#Cc1c(-c2ccccc2)cc(-c2ccccc2)nc1SCC(O)CS(=O)(=O)Cc1ccc(Cl)cc1 (centres undefined)	?	?	-14%	·	1.8µM*	·
C/C(=N\Nc1nc2ccccc2c(=O)n1O)c1ccco1	?	?	-4%	2	79µM*	0
Cc1ccc(C(=O)NNC(=O)c2cccc(S(=O)(=O)N3CCN(c4ccccc4)CC3)c2)cc1	21%	-11%	-37%	1	11%[59 µM]	2
NC(=S)Nc1cnc2ccccc2c1	21%	-9%	9%	5	50µM*	-1
Cc1ccccc1N1CCN(C(=S)c2ccc(-c3ccc([N+](=O)[O-])cc3)o2)CC1	?	?	7.9µM*	0	·	-3
CC(c1ccco1)N(C(=O)c1ccccc1NS(=O)(=O)c1ccc(Cl)c([N+](=O)[O-])c1)c1ccccn1 (centres undefined)	-1%	-33%	?	-10	?	21
Cc1ccc(C(=O)C2=C(O)C(=O)N(Cc3cccnc3)C2c2ccc(OC(C)C)cc2)o1 (centres undefined)	21%	?	?	0	·	0
Cc1ccc(-c2nc3nc(C)cc(N4CCN(c5cc(Cl)ccc5C)CC4)n3n2)cc1	23%	-5%	-5%	·	-36%[59 µM]	·
CCOC(=O)N1CCN(C(=O)c2ccc3c(=O)n4c(nc3c2)CCCCC4)CC1	9%	-16%	1%	11	-2%[59 µM]	0
Nc1nc(-c2ccc3c(c2)CCCC3)cs1	-33%	?	45µM*	-3	18µM*	-8
CC(=O)/C(=N\Nc1ccc(C)cc1)Sc1nncn1C	14%[57 µM]	?	-5%	-10	8.9µM*	-4
CC(C)CN(C(=O)CSc1nnc(-c2cccs2)n1N)c1c(N)n(Cc2ccccc2)c(=O)[nH]c1=O	26%	-8%	7%	-1	50µM*	0
SMILES	HP1b chromo inh	JMJD2A Tudor inh	BAZ2B inh	Six1-Eya2 inh	G9a inh	CtBP-E1A inh
CC1(C(=O)NS(=O)(=O)c2cccc(C#N)c2)CCN1C(=O)C1(c2ccccc2)CC1 (centres undefined)	·	·	·	1	·	-2
COC(=O)c1c(-c2cccs2)csc1NC(=O)c1ccc(Br)cc1	6%	-11%	-7%	·	1.6µM*	·
FC(F)(F)c1ccc(Cl)c(-n2c(Cc3cccs3)n[nH]c2=S)c1	16%	?	?	3	·	·
CSCSC1=C(C#N)C(c2ccccc2Cl)C(C(C)=O)=C(C)N1 (centres undefined)	59%	-29%	30%	1	4µM*	-6
O=[N+]([O-])c1ccc(-c2csc(Nc3ccccc3)n2)cc1	-6%	-35%	·	·	·	·
COC(=O)c1ccccc1NC(=O)CCS(=O)(=O)c1ccc(Br)cc1	3.2µM*	4µM*	2µM*	-18	2.2µM*	·
CCn1c(SCC(=O)O)nnc1-c1ccc2[nH]c(C)c(C)c2c1	-2%	-36%	-16%	-9	14µM*	-16
COc1ccc(CNc2ncnc3ccc(-c4ccccc4C#N)cc23)c(OC)c1	·	·	·	·	4%[0.501 µM]	·
Cc1cc(C)cc(NC(=O)CCCn2c3ccccc3c(=O)c3ccccc32)c1	125%	60%	57%	·	19%[59 µM]	·
COc1ccc(-n2c(=O)c(-c3cccc(F)c3)nc3cncnc32)cc1	·	·	·	·	9%[0.501 µM]	·
COc1ccc(N2C(=O)C(Cl)=C(Nc3ccccc3OC)C2=O)cc1	-28%	?	?	-24	45µM*	-2
Nc1c(N(CCC2=CCCCC2)C(=O)c2ccco2)c(=O)[nH]c(=O)n1Cc1ccccc1	25%	-25%	-7%	-6	?	0
CCCNC(=O)C1CCN(S(=O)(=O)c2ccc3nc4c(c(C(=O)O)c3c2)CCCCC4)CC1	45%	-1%	7%	-7	-14%	4
CCCCn1c(SCC(=O)NCc2ccc(OC)c(C(=O)O)c2)nc2cc(S(N)(=O)=O)ccc21	-1%	-14%	-4%	-2	-21%	2
Clc1ccc2nc(-c3ccccn3)c(Nc3ccc4c(c3)OCO4)n2c1	?	2.2µM*	2.8µM*	-20	18%	5
Cc1ccc(C)c(OCCC(=O)OCC(=O)Nc2cc(S(=O)(=O)N3CCCCC3)ccc2C)c1	3%	-19%	·	4	·	-3
NCCC(=O)N1c2ccccc2Sc2ccc(Cl)cc21	35%	-13%	-23%	-1	8%	-11
O=C(COc1ccc(F)cc1)Nc1nc(-c2ccccn2)cs1	1%	79µM*	?	-84*	45µM*	?
